Assay outcomes (PubChem)
KDM5B inh = Primary screen for KDM5B Histone Demethylases FDH-coupled qHTS; KDM5B demethylase, FDH-coupled NADH fluorescence (FDH is formaldehyde dehydrogenase); Potency, µM (series often up to 57.7 µM), hits mostly inhibitors; 220,000 compounds, 2.6% hits; AID 1347165, 2019; active means well fitted inhibition curve with a large enough effect; further: 0% is about no effect; nearly all actives have a fitted effect of over 70% in size
Target sequence (Q9UGL1 whole entry, looked up): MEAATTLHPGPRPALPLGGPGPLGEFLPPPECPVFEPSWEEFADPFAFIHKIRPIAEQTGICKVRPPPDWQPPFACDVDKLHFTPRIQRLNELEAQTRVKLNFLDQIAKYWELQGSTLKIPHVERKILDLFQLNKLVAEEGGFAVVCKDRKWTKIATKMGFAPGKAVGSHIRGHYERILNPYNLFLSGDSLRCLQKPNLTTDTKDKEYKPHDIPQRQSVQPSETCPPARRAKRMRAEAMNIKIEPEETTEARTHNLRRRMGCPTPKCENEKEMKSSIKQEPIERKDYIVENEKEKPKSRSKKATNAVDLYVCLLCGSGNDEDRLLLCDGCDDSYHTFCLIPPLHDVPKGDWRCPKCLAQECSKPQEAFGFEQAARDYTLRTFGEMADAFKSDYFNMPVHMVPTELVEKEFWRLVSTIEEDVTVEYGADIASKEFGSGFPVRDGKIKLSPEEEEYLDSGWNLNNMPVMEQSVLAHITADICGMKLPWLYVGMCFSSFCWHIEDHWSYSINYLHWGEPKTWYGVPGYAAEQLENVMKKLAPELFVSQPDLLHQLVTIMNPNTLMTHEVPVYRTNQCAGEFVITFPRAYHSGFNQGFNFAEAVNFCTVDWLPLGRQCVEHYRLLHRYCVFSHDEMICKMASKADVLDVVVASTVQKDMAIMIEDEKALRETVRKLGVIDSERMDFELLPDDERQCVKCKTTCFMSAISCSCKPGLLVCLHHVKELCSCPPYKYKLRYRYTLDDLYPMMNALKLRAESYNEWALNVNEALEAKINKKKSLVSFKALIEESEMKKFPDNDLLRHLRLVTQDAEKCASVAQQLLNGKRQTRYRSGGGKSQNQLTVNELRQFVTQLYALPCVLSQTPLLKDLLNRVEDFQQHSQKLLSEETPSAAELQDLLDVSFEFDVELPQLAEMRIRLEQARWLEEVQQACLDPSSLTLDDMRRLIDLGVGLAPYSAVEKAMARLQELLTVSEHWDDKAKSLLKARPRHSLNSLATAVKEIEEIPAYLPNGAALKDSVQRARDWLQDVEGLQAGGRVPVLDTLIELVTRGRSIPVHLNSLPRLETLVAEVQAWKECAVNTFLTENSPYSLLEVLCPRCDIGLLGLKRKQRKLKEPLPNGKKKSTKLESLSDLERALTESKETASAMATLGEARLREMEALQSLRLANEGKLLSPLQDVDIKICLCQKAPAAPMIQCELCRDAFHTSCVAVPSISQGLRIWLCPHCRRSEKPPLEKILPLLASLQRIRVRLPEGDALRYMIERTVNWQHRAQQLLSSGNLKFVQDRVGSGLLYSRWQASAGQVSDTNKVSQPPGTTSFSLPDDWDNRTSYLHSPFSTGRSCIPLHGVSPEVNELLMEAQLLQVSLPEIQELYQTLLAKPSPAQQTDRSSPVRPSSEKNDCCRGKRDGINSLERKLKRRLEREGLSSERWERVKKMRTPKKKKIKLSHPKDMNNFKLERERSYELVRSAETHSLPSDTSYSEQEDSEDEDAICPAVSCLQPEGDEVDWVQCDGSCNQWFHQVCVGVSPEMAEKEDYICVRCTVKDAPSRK
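KDM5BΔAP (200 nM final) in 50 mM HEPES pH 7.5, 0.01% Tween-20 was preincubated 10 min at RT with compound over a concentration range. Substrate mix (H3K4me3 12.5 µM, α-KG 25 µM, Fe²⁺, ascorbate, NAD⁺, FDH) was added, and NADH fluorescence change over 30 min gave dose-response curves.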
The depositor's hits bear a star; i = inactive. This excerpt belongs to a sample that is enriched for hits. Potency means the concentration at half of the fitted maximal effect.

SMILES	KDM5B inh
CN1CCc2c([nH]c3ccccc23)C12CCN(S(=O)(=O)c1cccnc1)CC2	i
COCCCNc1ncnc2onc(-c3ccc(F)cc3)c12	i
Cc1ncccc1C(=O)N1CC[C@@H]2CN(S(C)(=O)=O)[C@@H]2C1	i
CC(C)CC(NC(=O)C1CCC(C)CC1)C(=O)O (centres undefined)	i
CN1[C@@H](CCC(=O)N2CCN(c3ccccc3)CC2)CNC(=O)[C@@H]2[C@H]1CCN2CC(C)(C)C	i
Cc1n[nH]c(=O)nc1SCC(=O)Nc1ccc(C(=O)OC(C)C)cc1	i
CC(C)OCCSc1nnc(-c2nn(Cc3ccccc3)c(=O)c3ccccc23)o1	i
CCc1ccc(N2CC(c3noc(-c4cc(OC)c(OC)c(OC)c4)n3)CC2=O)cc1 (centres undefined)	32µM*
COC[C@@H]1CN(c2ncccn2)C[C@H]1C(=O)N(C)Cc1cn(C)nc1C	14µM*
Cc1cc(C(=O)NCC2CCCCC2)c2ccccc2n1	i
Cc1cccc(C(=O)N2CCC3(CC2)OCC(C(=O)NCC2CCCO2)N3C(=O)c2ccccc2)c1 (centres undefined)	i
Cc1c(C(=O)N(Cc2ccc(Cl)cc2)C2CCS(=O)(=O)C2)oc2ccc(Br)cc12 (centres undefined)	i
O=C(O)[C@@H]1CN(Cc2ccccc2)C[C@@H]1C(=O)N1CCOCC1	i
CC(C)OCCCNC(=O)CC1CCCC1	i
O=C(NC1(c2ccccc2)CCC1)c1cccc(C(F)(F)F)c1	i
O=C(OCc1ccc(-c2ccccc2)cc1)c1ccc(CO)cc1	i
COCCN(C)C(=O)C1(C)CN(Cc2ccccc2)Cc2ccc(NCC(C)C)nc21 (centres undefined)	32µM*
Fc1ccc2nc(C3CCN(Cc4nc(COc5ccccc5)no4)CC3)[nH]c2c1	i
CN1CCN(CCCCNC(=O)c2cccc(C#N)c2)CC1	i
N#Cc1cccc(CN2CC(COc3ccccc3)C3(C2)CN(c2ccccc2)C3)c1 (centres undefined)	40µM*
O=C(c1cccs1)N1CCc2[nH]nc(-c3cccc(F)c3)c2C1	i
Cc1csc(NC(=O)c2occc2-c2ccccc2)n1	i
Cc1noc(C)c1-c1cc2c(cc(C)n2CCN(C)C)c(-c2ccnn2C)n1	35µM*
O=C(Nc1ccc2c(c1)CN(Cc1ccc(Cl)cc1)C(=O)CO2)c1ccccc1	i
COC(=O)[C@@H](Cc1ccccc1)NC(=O)NCC(c1ccccc1)c1ccccc1	i
SMILES	KDM5B inh
c1ccc(C2CCCN2Cc2nnc(-c3ccco3)o2)cc1 (centres undefined)	i
O=C(c1ccc(Cl)cc1)N1CCC(N2CCCNC2=O)CC1	i
Cc1cc2cc(-c3c(C)noc3C)nc(N3CCN(C)C(=O)C3)c2o1	i
COc1ccccc1N1CCCc2ncc(C(=O)N3CCCC[C@@H]3Cc3ccccc3)cc21	25µM*
Cc1ncoc1C(=O)N[C@@H]1CN(Cc2cccnc2)C[C@H]1CN(C)C	i
COc1ccc(C)cc1-n1ccnc1SCC(=O)Nc1nc(C)cs1	i
NC(=O)NCc1ccc(C(=O)NNC(=O)c2c[nH]c3ccccc23)cc1	i
COc1ccc(NC(=O)Nc2ccc(-c3nnc(-c4ccccc4)o3)cc2)cc1F	i
CC[C@H]1CN(S(=O)(=O)c2ccc(OC)cc2)CC[C@H]1CC(=O)N(C)CC#N	i
Cc1ccc2[nH]c(C)c(CC(=O)NCC(C)(C)CN(C)C)c2c1	i
COc1ncccc1-c1ncc2c(n1)OCCN(c1cccc(C(F)(F)F)c1)C2=O	i
O=C(Nc1cccc2cccnc12)c1cccc(S(=O)(=O)N2CCN(Cc3ccccc3)CC2)c1	i
O=C(O)CCSCc1ccc(C(=O)O)o1	i
CC(=O)NCC(=O)NC1CC(C)(C)Cc2nc(N(C)Cc3ccccc3)ncc21 (centres undefined)	32µM*
Cc1ccc(NC(=O)CCNc2cnc3cnccn23)cc1F	22µM*
CCC[C@H]1CN(C(C)=O)C[C@@H]1NC(=O)c1ccc(N2CCCC2=O)cc1	i
COc1ccccc1-c1nc(C(=O)NC2CC2)n2ccncc12	35µM*
Cc1csc(NC(=O)c2ccc(Oc3ccc(F)cc3Br)nc2)n1	i
c1ccc(Cn2nc(C3CCOCC3)nc2C2CCC2)cc1	i
CCc1cccc2c(C(=O)CN3C(=O)CC4(CCCC4)C3=O)c[nH]c12	i
CC(C)(C)C(=O)NCCc1csc2nc(-c3ccc(F)cc3)nn12	i
COc1ccc(Nc2nccc(-c3ccc(C#N)cc3)n2)cc1	i
O=C(NCCNS(=O)(=O)c1cccc2nonc12)c1ccc2[nH]ccc2c1	i
CCn1cc(CN2CCCCCNC(=O)[C@@H]3CCC[C@@H]32)c(C)n1	i
O=C(O)c1ccc2c(c1)n(Cc1ccc(F)cc1)c(=O)c1ccnn12	20µM*
SMILES	KDM5B inh
CCC(NC(=O)C1CCCO1)c1ccccc1OC(C)C (centres undefined)	i
CCn1c2c(c(=O)n1Cc1ccccc1)CCN(C(=O)COc1ccccc1)C2	i
O=C(NC[C@H]1O[C@@H](CO)[C@@H](O)[C@H]1N1CCN(c2ccccn2)CC1)c1ccc(F)c(Cl)c1	i
Clc1ccc(C2Cn3nnc(-c4nc(-c5ccccc5Br)no4)c3CO2)cc1 (centres undefined)	i
CCN(Cc1cccc(NC(=O)c2ccc(C3SCCCS3)cc2)c1)C(=O)C(F)(F)F	i
COc1ccccc1-c1cc2c(ccn2C)c(C(=O)NCc2c(C)cc(C)[nH]c2=O)n1	35µM*
COc1ccc(OCC(=O)N2CCCC3(C2)Nc2cccnc2NC3=NC2CCCC2)cc1 (centres undefined)	25µM*
c1cc(-c2noc([C@@H]3CCCN3Cc3ncc[nH]3)n2)cc(N2CCOCC2)n1	32µM*
Cc1cc2oc(=O)cc(-c3cc4ccccc4o3)c2cc1C	i
Cc1cc(C)c2c(n1)oc1c(=O)n(CC(=O)NC3CCCCC3)cnc12	i
COc1cccc(-c2cc3c(=O)n(CCNC(=O)c4cccc(Cl)c4)ccn3n2)c1	i
CCC(C(=O)NCc1ccc(C(=O)OC)cc1)c1ccccc1 (centres undefined)	i
CCn1cc(C(=O)NCCCN(C)S(C)(=O)=O)c2ccccc21	i
COc1ccc(CCNC(=O)c2ccc(N(C)S(=O)(=O)c3ccccc3)cc2)cc1	i
O=C(Nc1ccc(-c2nnc3n2CCCC3)cc1)C1CC1	i
Cc1nc([C@@H]2CN(C(=O)c3sccc3C)C[C@H]2C(N)=O)n[nH]1	i
CC(C)Cn1c(SCc2noc(-c3ccccc3Cl)n2)nnc1N1CCOCC1	i
Cc1cc2oc(=O)cc(CN(C)CC(=O)N(C)C)c2cc1C	i
CCc1noc(-c2cccn3c(CNC(=O)c4cccc(F)c4)nnc23)n1	22µM*
CNC(=S)NNC(=O)c1ccc(C)cc1Cl	i
COc1ccc(CCNC(=O)c2ccc(Cn3c(=O)c4ccccc4n(Cc4cccc(F)c4)c3=O)cc2)cc1OC	i
CCn1c(CO)nnc1C1CC(NC(=O)c2nnc3nc(C)ccn23)C1 (centres undefined)	i
